Compound activity from PubChem BioAssay.
TIM10 inh: growth inhibitors of isogenic TIM10 control yeast, primary screen, counter-screen for tim10-1 yeast inhibitor project, luminescence, uHTS. 330,000 tested, 1.4% active. inhibition, % at 10 µM. S. cerevisiae TIM10 strain growth, BacTiter-Glo luminescence, 24 h;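 active = inhibition of 40% or more at the single tested concentration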;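 note: wild-type TIM10 isogenic control strain grown at permissive 25 °C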
tim10-1 inh: growth inhibitors of tim10-1 mutant yeast, primary screen, luminescence, uHTS; S. cerevisiae tim10-1 ts strain growth, BacTiter-Glo, 24 h; 330,000 tested, 2.2% active; inhibition, % at 20 µM;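 active = inhibition of at least 40%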;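 note: mutant grown at 25 °C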
tim23-1 inh: growth inhibitors of tim23-1 mutant yeast, primary screen, luminescence, uHTS; S. cerevisiae tim23-1 growth, BacTiter-Glo luminescence, 24 h; AID 463212, 2010; inhibition, % at 20 µM; 330,000 tested, 1.3% active;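 active = growth inhibition of the mutant yeast at or above 50%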;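 note: temperature-sensitive mutant grown at 25 °C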
SKKanGAS inh: S. pyogenes SKKanGAS growth inhibitors in kanamycin, primary screen, streptokinase expression inhibitor project, SKKanGAS strain, BacTiter-Glo luminescence. 6 h. inhibition, % at 7.5 µM. 300,000 tested, 1.3% active;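 active = mean replicate score, as percent of positive control median, at least 50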;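 note: strain carries kanamycin resistance gene driven by streptokinase promoter and grows in 40 µg/ml kanamycin; loss of luminescence reflects streptokinase promoter inhibition or plain growth inhibition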
PfHsp90 yeast 2: growth inhibition of PfHsp90-expressing yeast, primary screen, antimalarial PfHsp90 inhibitor project, S. cerevisiae, BacTiter-Glo luminescence, single point, set 2 | 310,000 tested, 0.32% active | BacTiter-Glo ATP, 48 h; yeast lacking PDR1 and PDR3 efflux regulators | inhibition, % at 9.4 µM;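 active = every replicate shows inhibition above about 80%, whatever the replicate mean, limit read from the data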
EBI2 antag: EBI2 receptor antagonists, beta-arrestin recruitment, primary screen, cell-based, luminescence, 7a,25-OHC stimulation, uHTS | 7a,25-OHC stimulated | inhibition, % at 5 µM | 360,000 tested, 0.81% active; in the data active = inhibition above about 38%;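 note: enzyme fragment complementation signal reports receptor beta-arrestin coupling in cells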
Target sequence (P32249 whole entry, looked up, the tested form may be a part): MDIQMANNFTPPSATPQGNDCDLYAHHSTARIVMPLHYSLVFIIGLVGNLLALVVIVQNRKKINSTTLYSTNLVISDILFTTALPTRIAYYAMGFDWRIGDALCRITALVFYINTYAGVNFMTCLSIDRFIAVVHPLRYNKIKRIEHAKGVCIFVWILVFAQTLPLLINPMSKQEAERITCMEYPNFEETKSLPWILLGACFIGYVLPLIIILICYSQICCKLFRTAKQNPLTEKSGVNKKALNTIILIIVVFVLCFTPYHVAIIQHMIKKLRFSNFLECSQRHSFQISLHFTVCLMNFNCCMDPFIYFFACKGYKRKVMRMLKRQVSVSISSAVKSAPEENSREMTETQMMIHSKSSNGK
tim10 confirm: growth inhibitors of wild-type TIM10 yeast, confirmation, counter-screen for tim10-1 synthetic lethality project, single concentration, luminescence, S. cerevisiae. inhibition, % at 10 µM. shares compounds with TIM10 inh. S. cerevisiae tim10 strain growth, BacTiter-Glo luminescence, 24 h. 4,600 tested, 63% active;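 active = inhibition of yeast growth at or above a set limit in either of two replicates at 10 µM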; note: this counterscreen used the strain with wild-type TIM10
Each line names hits and unclear results; the compound was inactive in the other large screens (follow-up assays come after a bar, where shown). Hits are enriched below; roughly 4.7% of the tested compounds scored in any of these assays.

S=C(NCCc1ccccc1)Nc1ccc(Cl)cc1Cl	TIM10 inh 49 | tim10 confirm 49
CC1(C(=O)Nc2cccc(Oc3ccccc3)c2)CCN1Cc1cccc2c1OCO2 (configuration not stated)	none (no result: TIM10 inh, tim10-1 inh, tim23-1 inh, SKKanGAS inh, PfHsp90 yeast 2)
N/C(Cc1ccc(Cl)cc1)=N\OC(=O)c1cccc2ccccc12	TIM10 inh 75.5, PfHsp90 yeast 2 128.3, EBI2 antag 52.0 | tim10 confirm 76.3
O=C(CSCc1ccc(Cl)cc1)Nc1ccc(S(=O)(=O)N2CCOCC2)cc1	TIM10 inh 43 | tim10 confirm inactive
Cc1cc(C)cc(OCC(=O)N(Cc2ccccc2)C2CCS(=O)(=O)C2)c1 (configuration not stated)	none
CCOC(=O)/C=C/C(=O)OCC(=O)Nc1c(Cl)cccc1Cl	none
O=C(Oc1ccc2[nH]cc(CCN3C(=O)c4ccccc4C3=O)c2c1)c1ccco1	TIM10 inh 43 (no result: PfHsp90 yeast 2) | tim10 confirm 39
Cc1ccc2c(c1)Cc1nc3ccccc3nc1-2	TIM10 inh 46 | tim10 confirm 51
COc1ccccc1OCCCc1c(C)n[nH]c1C	TIM10 inh 52 | tim10 confirm 51
CCOc1ccc(C2/C(=C(\O)c3cccc(OC)c3)C(=O)C(=O)N2c2ccccn2)cc1OC (configuration not stated)	none
CCOc1ccc(C(=O)NCC(=O)OCc2nnc(-c3ccccc3)o2)cc1OCC	TIM10 inh 50 (no result: SKKanGAS inh) | tim10 confirm inactive
Nc1ccc(/C=C/C(=O)c2ccco2)cc1	none
COc1ccc(N2CCN(C3CCCN(C(=O)c4cccc(C)n4)C3)CC2)cc1 (configuration not stated)	none
O=C(c1cc(Cl)cc(Cl)c1)N1CCC2CC1c1cc(N3CCCCC3)ccc12 (configuration not stated)	none (no result: TIM10 inh, tim10-1 inh, tim23-1 inh, SKKanGAS inh, PfHsp90 yeast 2)
CC(=O)c1ccc(S(=O)(=O)Oc2ccc(-c3ccc(C(=O)O)cc3)cc2)cc1	none
Cn1cc(Br)c(NC(=O)/C=C/C(=O)O)n1	TIM10 inh 65.9 | tim10 confirm inactive
CCOC(=O)C1CCN(C(=O)c2sc3ncnc(N4CCC(C)CC4)c3c2C)CC1	TIM10 inh 40.8 | tim10 confirm inactive
O=C1/C(=C\c2ccc(O)c(O)c2)SC(=S)N1Cc1ccccc1	TIM10 inh 50.3, PfHsp90 yeast 2 122.1 | tim10 confirm 56.2
O=C(Nc1ccc(Cl)c(Cl)c1)c1ccncc1	none
Cc1ccc(S(=O)(=O)N2CCCN(Cc3nc4ccccc4c(=O)[nH]3)CC2)cc1	none (no result: SKKanGAS inh, PfHsp90 yeast 2)
COc1ccc(-c2[nH]ncc2Oc2ccccc2OC)c(O)c1	TIM10 inh 52.3 (no result: PfHsp90 yeast 2) | tim10 confirm inactive
CCOc1ccccc1NC1=C(Cl)C(=O)N(c2ccccc2)C1=O	none
CCN(CC)C(=O)N1CCN(S(=O)(=O)c2c(C)cc(C)cc2C)CC1	TIM10 inh 40 | tim10 confirm inactive
COC(=O)c1c(NC(=O)COC(=O)Cn2cnc3ccccc32)sc2c1CCCC2	none
Cc1cc2occ(CC(=O)NC3=NCCS3)c2cc1C(C)C	TIM10 inh 40.1, SKKanGAS inh 65.4 | tim10 confirm 36.7
FC(F)(F)c1ccc(NC(=S)NCc2ccccc2)cc1	TIM10 inh 45 | tim10 confirm 47
O=C(/C=C/c1cccc(F)c1)Nc1ccc(S(=O)(=O)N2CCOCC2)cc1	TIM10 inh 68 (no result: SKKanGAS inh) | tim10 confirm 45
Cc1ccc(Cn2ccnc2C(=O)Nc2ccccc2)cc1	none
O=C(Nc1ccc(OC(F)(F)F)cc1)Nc1cccc([N+](=O)[O-])c1	TIM10 inh 44.5 | tim10 confirm 34.2
O=C(Nc1ccccc1F)Nc1cccnc1Cl	none
CCN(CC)S(=O)(=O)c1ccc(C)c(NS(=O)(=O)c2cc(/C=C/C(=O)O)cc(OC)c2OC)c1	none
Cc1cccc(C)c1OCCNC(=O)OCc1ccccc1	none
CN(C)CCCNc1cc(C(C)(C)C)nc2c(-c3ccc(Cl)cc3)cnn12	TIM10 inh 54.7, SKKanGAS inh 74.5 | tim10 confirm 60.2
O=C(CN1CCc2cc3c(cc2C1)OCCCO3)Nc1c(F)cccc1F	none
Cc1ccc(O)c(-c2cc(-c3ccccc3[N+](=O)[O-])[nH]n2)c1	TIM10 inh 42.4 | tim10 confirm inactive
CC(C)(C)c1cc(-c2n[nH]c(=S)n2-c2ccccc2F)n[nH]1	none
CCOC(=O)c1sc(NCc2ccco2)c(-c2nc3ccccc3s2)c1N	none
CCn1c(SCC(=O)N(C)C2CCCCC2)nc2cc(S(N)(=O)=O)ccc21	TIM10 inh 40.8 (no result: SKKanGAS inh) | tim10 confirm inactive
O=C(Nc1ccc(S(=O)(=O)N2CCCCCC2)cc1)c1ccco1	TIM10 inh 47.6 (no result: PfHsp90 yeast 2) | tim10 confirm inactive
CCN1/C(=C/c2ccc3cc(C)ccc3[n+]2CC)Sc2cc(C)c(C)cc21	TIM10 inh 51.8, PfHsp90 yeast 2 101.2 (no result: SKKanGAS inh) | tim10 confirm 78.8
COC(=O)C[C@@H]1C=C[C@@H](NC(=O)NC2CCCC2)[C@@H](CO)O1	none (no result: TIM10 inh, tim10-1 inh, tim23-1 inh, SKKanGAS inh, PfHsp90 yeast 2)
O=C(CSc1ccccc1)N(c1ccc(Br)cc1)c1nccs1	none
COC(=O)C[C@H]1CC[C@@H](NC(=O)Nc2c(C)noc2C)[C@@H](CO)O1	none (no result: TIM10 inh, tim10-1 inh, tim23-1 inh, SKKanGAS inh, PfHsp90 yeast 2)
Cc1cccc(-n2c(Cc3cc(=O)[nH]c(=O)[nH]3)nnc2SCC(=O)N2CCc3ccccc32)c1	none
Cc1nc2ccc(-c3nc4ccccc4o3)cc2[nH]1	TIM10 inh 47 | tim10 confirm 34
COc1ccc(NC(=S)NNC(=O)COc2ccc(Cl)cc2Cl)cc1	TIM10 inh 47 | tim10 confirm inactive
Clc1ccc2[nH]cc(-c3nnnn3-c3ccccc3)c2c1	TIM10 inh 42 (no result: PfHsp90 yeast 2) | tim10 confirm inactive
Cc1ccc(/C=N/n2c(-c3cccc(Cl)c3)n[nH]c2=S)o1	TIM10 inh 41.9 (no result: PfHsp90 yeast 2) | tim10 confirm inactive
CCC(C)[C@H]1COCCS(=O)(=O)N1Cc1ccccc1 (some centres not stated)	none
O=C(Oc1ccc(C(=S)N2CCOCC2)cc1Br)c1cc(Cl)ccc1Cl	TIM10 inh 47, EBI2 antag 54 (no result: PfHsp90 yeast 2) | tim10 confirm inactive
COc1ccc(NCc2nn(CC(=O)c3ccc(Br)cc3)c3[n+]2CCCCC3)cc1	none
O=C(Nc1nc(-c2ccc([N+](=O)[O-])cc2)cs1)c1c(F)cccc1F	none
COc1ccc(NS(=O)(=O)c2ccc(Br)cc2)cn1	none
COc1ccccc1C(c1nnnn1Cc1ccccc1)N1CCN(C2CCCC2)CC1 (configuration not stated)	none
COc1ccc(-c2nc(NC(=O)CSCCO)sc2C)cc1	none
CN(C)c1ccc(/C=C/C(=O)c2ccc3c(c2)OCCO3)cc1[N+](=O)[O-]	TIM10 inh 43.2 | tim10 confirm inactive
COc1ccc(C/C(N)=N/OC(=O)Cc2ccccc2)cc1	TIM10 inh 52.2 (no result: PfHsp90 yeast 2) | tim10 confirm inactive
COCCn1c(SCC(=O)NC(C)c2ccc(F)cc2)nc2ccccc21 (configuration not stated)	none
